Only some compounds are listed: those with a hit (about 8.9% of all), similar ones and a draw of the others.
D3 ag = qHTS of D3 Dopamine Receptor Agonist: qHTS | 410,000 tested, 0.58% active | max activation, % | AID 652048, 2013 | D(3) dopamine receptor (Homo sapiens), P35462 | D3R DiscoveRx beta-arrestin cells, luminescence, 90 min; in the data active = max activation above about 30%; also: 0% is about no effect
Target sequence (P35462 whole entry, looked up): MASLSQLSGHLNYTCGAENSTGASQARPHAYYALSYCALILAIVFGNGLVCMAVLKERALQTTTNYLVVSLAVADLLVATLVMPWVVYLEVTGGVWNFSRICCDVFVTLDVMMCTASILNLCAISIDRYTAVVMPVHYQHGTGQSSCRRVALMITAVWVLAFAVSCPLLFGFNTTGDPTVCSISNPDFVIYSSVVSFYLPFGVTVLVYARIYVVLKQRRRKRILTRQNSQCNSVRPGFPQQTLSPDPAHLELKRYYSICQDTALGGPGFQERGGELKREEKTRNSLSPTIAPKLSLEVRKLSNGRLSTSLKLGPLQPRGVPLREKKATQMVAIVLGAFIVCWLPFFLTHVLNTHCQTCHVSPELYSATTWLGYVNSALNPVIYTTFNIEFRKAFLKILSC
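Agonist-mode cell screen: cells plated at 1500/well and incubated overnight at 37 °C, then exposed to library compounds for 90 min at 37 °C. Detection reagent was added for 30–60 min at room temperature, and luminescence was read.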
SW480 rereplic = A quantitative high throughput screen for small molecules that induce DNA re-replication in SW480 colon adenocarcinoma cells; AID 624297, 2012; 340,000 tested, 1.8% active; Potency, µM (titrated, usually from 46.1 µM), for inactives: at the highest dose re-replication activation, usual class: activators; SW480 DNA re-replication, Hoechst DNA content imaging, 48 h; also: potency is read from the fitted curve at half-maximal effect; % of control where 0% means no effect; nearly all actives have a fitted effect of over 55% in size
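Readout is total intensity of Hoechst-stained nuclei, excited at 405 nm and collected at 500-530 nm. Compound treatment lasted 48 hr at 37 C in 5% CO2 before staining.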
DRD3 antagonist = qHTS of D3 Dopamine Receptor Antagonist: qHTS. D(3) dopamine receptor (Homo sapiens), P35462. D3R cells, DiscoveRx beta-arrestin luminescence, antagonist mode; hits give low values. max response, negative = inhibition, %. 360,000 tested, 2.5% active. AID 652054, 2013; in the data active = max response below about -50%; inconclusive = no clear call, values can overlap the other calls; also: % is scaled to controls: 0 for no effect and ±100 for the full control effect
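Cells plated overnight at 1500 cells/well, then exposed to library compounds with dopamine controls for 90 minutes at 37 degrees C. DiscoveRx reagent added for 30–60 minutes at room temperature; luminescence read, quantitative HTS format.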
KB-3-1 tox = qHTS assay for MDR1-selective chemotherapeutics: Primary screen using the parental adenocarcinoma cell KB-3-1. AID 1347075, 2019. Potency, µM (highest dose often 46.1 µM), most hits filed as cytotoxic. 400,000 tested, 1.4% active. KB-3-1 viability, CellTiter-Glo ATP luminescence, 72 h; also: potency is read from the fitted curve at half-maximal effect; % is scaled to controls: 0 for no effect and ±100 for the full control effect; nearly all actives have a fitted effect of over 60% in size
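Cells are dispensed, compounds pinned in, plates held at 37 °C for 72 h, then CellTiter-Glo is added and luminescence read after 10 minutes. Cell line: parental KB-3-1 in phenol-red-free DMEM, 10% FBS.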
MCF10A rerep = A quantitative high throughput screen for small molecules that induce DNA re-replication in MCF 10a normal breast cells | MCF 10A DNA re-replication, Hoechst nuclear intensity, 48 h | Potency, µM (highest dose often 46.1 µM), for inactives: at the top dose activity, positive = re-replication, most hits filed as activators | 350,000 tested, 2.9% active; also: potency is read from the fitted curve at half-maximal effect; % of control where 0% means no effect; nearly all actives have a fitted effect of over 50% in size
KB-V1 cytotox = qHTS assay for MDR1-selective chemotherapeutics: Primary screen using the drug-selected MDR subline cells KB-V1 | KB-V1 MDR cells viability, CellTiter-Glo, 72 h | Potency, µM (titrated, usually from 46.1 µM), actives largely listed as cytotoxic | 400,000 tested, 3.4% active | AID 1347076, 2019; also: potency is read from the fitted curve at half-maximal effect; % is scaled to controls: 0 for no effect and ±100 for the full control effect; nearly all actives have a fitted effect of over 60% in size
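In this primary screen, KB-V1 cells overexpressing P-gp are incubated with library compounds (lowest to highest concentration) for 72 h at 37 degrees C before a luminescent ATP viability read.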
An asterisk follows results filed as active; i = inactive; ? = inconclusive; · = no result shown. Unless noted, calls follow the shape of the dose curve; as a rule, active = well fitted curve in the direction sought with a large enough effect; inconclusive = small, poorly fitted or top-dose-only effect, or another doubt; inactive = no such curve, though single readings can be large; an effect the other way counts as inactive or inconclusive.

SMILES	D3 ag	SW480 rereplic	DRD3 antagonist	KB-3-1 tox	MCF10A rerep	KB-V1 cytotox
Cc1cc(C)nc(NC(=O)/C=C/c2ccc(Cl)cc2Cl)c1	1.4	-30.8%	-6.5	i	?	9.2µM*
CCOC(=O)c1ccc(N2CCOCC2)c(NC(=O)c2c(-c3ccccc3)noc2C)c1	1.0	20.6µM*	3.1	5.8µM*	10.3µM*	?
COC(=O)[C@@]1(Cc2ccc(OC)cc2)[C@H]2c3cc(C(=O)N4CCCC4)n(CCc4ccc(OC)c(Br)c4)c3C[C@H]2CN1C(=O)c1ccccc1	-3.3	·	3.1	?	·	18.4µM*
Cc1nc(NCc2ccco2)[nH]c(=O)c1CCC(C)C	-2.5	-0.5%	27.9	i	7.8%	i
COC(=O)Cn1c(C(=O)N2CCCC2)cc2c1C[C@H]1CN(C(=O)c3ccccc3)[C@@](Cc3ccc(OC)cc3)(C(=O)OC)[C@@H]21	-0.1	·	-10.8	i	·	?
CCCCN(C=O)c1c(CC)nc2c(OCc3ccc(Cl)cc3Cl)cccn12	-12.5	·	-56.9*	?	·	i
CC(C)(C)C1=CC(O)(c2ccccc2)C=C(C(C)(C)C)C1=O	9.6	-0.5%	17.4	i	5.17µM*	i
Cc1oc2c(C)c3oc(=O)c(CCC(=O)N4CCCCC4)c(C)c3cc2c1C	5.5	·	·	·	·	·
COc1cccc(C(=O)NCC2OCCc3ccccc32)c1 (configuration not stated)	-7.9	·	·	i	·	?
COc1cc2c(c(OC)c1OC)-c1ccc(SC)c(=O)cc1C(NC=O)CC2 (configuration not stated)	-0.5	?	17.9	0.0065µM*	?	0.291µM*
CCNC(=S)Nc1ccc(Cl)c(C(F)(F)F)c1	-4.1	?	-13.6	?	?	23.1µM*
Cc1ccc(C)c(C(=O)CN2C(=O)c3ccccc3C2=O)c1	-1.2	-13.1%	0.8	i	4.4%	i
CNC(=O)/C(C#N)=c1\s/c(=C/C(=O)OC)c(=O)n1-c1ccccc1	2.6	0.9%	18.0	i	22.0%	i
NC(=O)c1nsc(C(=O)N(CC(=O)NC2CCCC2)c2cccc(C(F)(F)F)c2)c1N	-3.7	?	-22.3	i	14.6µM*	i
NS(=O)(=O)c1ccc(CNC(=O)c2ccc(Cl)c(S(=O)(=O)NCc3ccccc3)c2)cc1	13.7	-0.1%	13.5	i	6.1%	i
Cc1c(Cl)c([N+](=O)[O-])nn1CCCC(=O)Nc1cc(Oc2ccccc2)cc([N+](=O)[O-])c1	-11.4	-18.6%	?	i	-1.5%	?
CCc1ccccc1N(C)C(=O)CCc1nc(-c2ccc(C)cc2)no1	-5.0	0.7%	34.1	i	1.4%	18.4µM*
O=C(O)c1ccc(Cl)c(S(=O)(=O)N(Cc2ccccc2)c2ccccc2Cl)c1	1.4	0.9%	4.1	?	8.2µM*	?
Cc1ccc(S(=O)(=O)c2cccc(S(=O)(=O)N3CCOCC3)c2)cc1S(=O)(=O)N1CCOCC1	-10.4	0.5%	-7.4	i	3.4%	i
COc1ccc(NC(=O)CN2C(=O)CCn3nc(-c4cccn4C)cc32)cc1Cl	-8.3	·	·	i	·	i
COc1ccc(Br)cc1C(=O)Nc1ccc(NC(=O)c2ccco2)cc1	1.6	-4.4%	10.2	i	?	i
CCc1nc2c(OCc3ccc(F)c(F)c3)cccn2c1N(C)C(=O)CC(C)C	5.0	·	17.7	i	·	i
CCC(NC(=O)c1ccccc1O)c1ccccc1 (configuration not stated)	-7.4	-1.5%	9.2	i	-1.6%	16.4µM*
CNC(=O)/C(C#N)=C/c1c(N(Cc2ccccc2)Cc2ccccc2)nc2ccccn2c1=O	12.6	-6.6%	0.6	i	-1.1%	2.59µM*
CN(C)c1nc(C(=O)Nc2ccccc2)nc(N(C)C)n1	-2.0	0.0%	-21.7	i	7.8%	i
SMILES	D3 ag	SW480 rereplic	DRD3 antagonist	KB-3-1 tox	MCF10A rerep	KB-V1 cytotox
Cc1cccc(N2CCN(c3nc(C)cc(C)c3C#N)CC2C)c1 (configuration not stated)	9.6	?	17.6	?	18.4µM*	i
Cc1cccc(NC(=O)/C=C/c2ccc(Cl)cc2)n1	-5.9	·	-14.4	i	0.2%	16.4µM*
O=[N+]([O-])c1ccc(O)c(C=Nc2ccc3c(c2)OCCO3)c1	2.8	1.9%	-14.4	i	0.2%	i
Cc1cc(Cl)c2oc(C(=O)N(C)Cc3nccn3C)c(C)c2c1	-24.3	0.9%	-67.3*	i	-7.4%	i
COCCCNC(=O)C1CCCN(C(=O)c2cnn(-c3ccc(F)cc3)c2-n2cccc2)C1 (configuration not stated)	-0.7	·	·	i	·	i
Cc1cccc(N2CCN(C(=O)CCC(=O)N3CCOc4ccc(Cl)cc43)CC2C)c1 (configuration not stated)	1.1	0.8%	17.1	?	22.3%	i
N#CCc1c(C#N)c(N)nc(N2CCN(Cc3ccc4c(c3)OCO4)CC2)c1C#N	-10.3	8.9%	?	?	16.4µM*	20.6µM*
COc1c(C)c2c(c(O)c1C/C=C(\C)CCC(=O)OCCN1CCOCC1)C(=O)OC2	-11.1	·	·	·	·	·
CC1(C)CO[C@@H](CC(=O)O)CN1	7.4	0.0%	·	·	1.1%	·
Cn1cc(CN2CCCC(CO)(Cc3ccccc3)C2)c2ccccc21 (configuration not stated)	-7.8	3.6%	-50.3*	i	20.4%	i
CCOC(=O)c1cc(-c2ccccc2)n(CCCC(=O)Nc2ccccc2C)c1C	-2.1	·	·	i	·	i
O=C(COc1ccccc1Cl)Nc1nnc(S(=O)(=O)N2CCCCCC2)s1	-1.7	-3.1%	-18.3	i	1.7%	i
O=C(CSc1nnc(COc2ccc(Cl)cc2)o1)Nc1ccccc1	0.2	·	·	i	·	i
CN(C(=O)OCc1ccccc1)C(CC(N)=O)C(=O)O (configuration not stated)	-12.4	-1.5%	-98.7*	i	-6.0%	i
Cc1ccccc1NS(=O)(=O)c1ccc(Br)s1	-3.5	·	·	i	·	?
CP(C)(=O)CCP(=O)(c1ccccc1)c1ccccc1	5.1	-2.2%	8.7	i	-13.4%	i
O=C(COC(=O)c1ccccc1C(F)(F)F)NC(=O)NCc1ccco1	5.2	-0.9%	-13.9	i	2.2%	?
COc1ccc(CC(=O)Nc2cccc(SC)c2)cc1OC	4.3	-3.5%	8.1	?	-0.7%	14.6µM*
COc1ccccc1NC(=O)CC(=O)CSc1nnc(-c2ccc(C)cc2)n1-c1ccccc1	7.8	-65.0%	-4.1	i	-1.6%	13µM*
Cn1ncc2c(Nc3cccc(Cl)c3)nc(Nc3cccc(Cl)c3)nc21	10.1	?	50.9	?	18.4µM*	?
COc1ccc(CCNCC(O)Cn2c3ccccc3c3ccccc32)cc1OC (configuration not stated)	-9.7	-2.0%	1.2	?	9.2µM*	?
